Results filed as inconclusive are left out. Activity calls are given as the source filed them. The call rests on the fitted dose curve; in most records, active means well fitted curve in the direction sought with a large enough effect in the repeat runs; inconclusive means weak or mixed curves; inactive means no such curve, though single readings can be large; an effect the other way counts as inactive or inconclusive.

The values below come from PubChem BioAssay (NCATS).

Experiment [1] concerns the target Cytochrome P450 2D6 (Homo sapiens) (UniProt P10635). The experiment is described as follows: Cytochrome P450 family 2 subfamily D member 6 (CYP2D6) small molecule antagonists: luciferase biochemical (cell-free) qHTS assay (AID 1645840). The settings on record: P450-Glo CYP2D6 enzyme, luciferin luminescence, 1 h; series mostly up to 57.4 µM. Put shortly:
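P450-Glo luminescent screen: recombinant CYP2D6 enzyme–proluciferin substrate mix preincubated with compound 10 min at room temperature, then NADPH regeneration added for 1 h at room temperature. Detection reagent added for 20 min; luciferin light read as relative luminescence units.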

Experiment [2] concerns the target Cytochrome P450 2C9 (Homo sapiens) (UniProt P11712). In words: Cytochrome P450 family 2 subfamily C member 9 (CYP2C9) small molecule antagonists: luciferase biochemical (cell-free) qHTS assay (AID 1645842). The settings on record: P450-Glo CYP2C9 enzyme assay, luciferin luminescence; series mostly up to 57.4 µM. Put shortly:
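Luminescence, after 20 min with luciferin detection reagent, reflected CYP2C9 turnover during a 1 h NADPH-driven reaction at 37C. Enzyme-substrate mix contained 0.4% bovine serum albumin and was preincubated with compound 10 min at room temperature.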
On the technique in general: In qHTS, concentration-response curves come from the screen itself.
Further: nearly all actives have a fitted effect of over 55% in size.
Potency means the concentration at half of the fitted maximal effect.

Chain of Cytochrome P450 2D6 (Homo sapiens) (P10635 whole entry, looked up): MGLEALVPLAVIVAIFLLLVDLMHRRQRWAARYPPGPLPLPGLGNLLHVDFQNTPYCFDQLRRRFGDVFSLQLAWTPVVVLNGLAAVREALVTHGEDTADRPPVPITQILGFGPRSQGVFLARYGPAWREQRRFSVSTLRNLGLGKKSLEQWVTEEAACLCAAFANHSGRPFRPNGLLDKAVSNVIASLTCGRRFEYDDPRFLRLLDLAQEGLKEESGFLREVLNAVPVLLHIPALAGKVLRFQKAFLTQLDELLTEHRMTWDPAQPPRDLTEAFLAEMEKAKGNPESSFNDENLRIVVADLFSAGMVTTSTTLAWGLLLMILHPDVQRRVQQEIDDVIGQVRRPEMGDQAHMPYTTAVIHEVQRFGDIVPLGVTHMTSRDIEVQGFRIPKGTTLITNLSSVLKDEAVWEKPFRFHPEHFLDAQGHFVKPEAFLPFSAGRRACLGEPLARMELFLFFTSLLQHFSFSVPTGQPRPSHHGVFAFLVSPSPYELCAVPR
Chain of Cytochrome P450 2C9 (Homo sapiens) (P11712 whole entry, looked up): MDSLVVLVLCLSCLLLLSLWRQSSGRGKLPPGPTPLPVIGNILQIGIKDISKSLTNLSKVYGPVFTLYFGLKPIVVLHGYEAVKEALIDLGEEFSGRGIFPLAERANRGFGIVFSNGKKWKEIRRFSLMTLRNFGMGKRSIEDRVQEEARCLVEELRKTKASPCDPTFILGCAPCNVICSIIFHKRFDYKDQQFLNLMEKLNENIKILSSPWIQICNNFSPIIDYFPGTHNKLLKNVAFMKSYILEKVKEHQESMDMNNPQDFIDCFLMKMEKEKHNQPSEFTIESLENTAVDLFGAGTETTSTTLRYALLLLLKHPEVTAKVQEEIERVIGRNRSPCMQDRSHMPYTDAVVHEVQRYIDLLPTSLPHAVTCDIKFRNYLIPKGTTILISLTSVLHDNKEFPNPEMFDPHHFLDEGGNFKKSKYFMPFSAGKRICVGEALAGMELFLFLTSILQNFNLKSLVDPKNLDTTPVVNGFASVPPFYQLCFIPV

With `Cc1ccc2nc3c(cc(C#N)c(=O)n3-c3nnc(SCc4ccccc4)s3)c(=O)n2c1`, in experiment [1], the Potency result is “inactive”. Also, the Potency in experiment [2] is 3790 nM (active).

Regarding `COc1ccc(CCNc2nc(SCc3ccccc3Cl)nc3ccccc23)cc1OC`, the Potency in experiment [1] was 756 nM (active); in experiment [2], 190 nM (active).

Turning to `Cc1cc(O)c(Cl)c(C)c1Cl`, the Potency entry in experiment [1] and in experiment [2] was “inactive” throughout.

As to `CCOc1ccccc1NC(=O)Cn1c(=O)n(CCC(=O)NCc2ccc3c(c2)OCO3)c(=O)c2ccccc21`, the Potency in experiment [1] was 425 nM (active); in experiment [2] it was 601 nM (active).

As to `Cc1ccc(S(=O)(=O)Nc2nc3n(n2)C(c2ccc(F)cc2)C=C(c2ccccc2)N3)cc1` (stereo not given), the Potency entry in experiment [1] and in experiment [2] was “inactive” throughout.

Consider `CCOC(=O)N1CCc2c(sc3c2c(=O)n(Cc2ccccc2)c(=O)n3CC(=O)Nc2cccc(C)c2)C1`, for which the Potency in experiment [1] was 1510 nM (active); in experiment [2], 4250 nM (active).

For the molecule `CCOC(=O)c1cnc2ccc(OC)cc2c1NCCc1ccc(OC)c(OC)c1`, the Potency in experiment [1] is 2390 nM (active); in experiment [2], 849 nM (active).

Take `Cc1cccc(NC(c2cccc(Cl)c2)c2ccc3cccnc3c2O)n1` (stereo not given): the Potency entry in experiment [1] was “inactive”. Moreover, the Potency in experiment [2] is 28200 nM (active).

Take `Nc1ccn(C2O[C@H](CO)[C@@H](O)[C@@H]2O)c(=O)n1` (stereo not given in full): the Potency entry in experiment [1] and in experiment [2] was “inactive” each time.

For `COc1ccc(CCNC(=O)c2nc(SCc3ccccc3F)ncc2Cl)cc1OC`, the Potency result in experiment [1] is “inactive”. In addition, the Potency in experiment [2] is 379 nM (active).

Regarding `CCOc1ccccc1NC(=O)CSc1nc2ccccc2c2nc(CCn3cncc3C)nn12`, the values for the Potency in experiment [1] and in experiment [2] were 10700 nM (active) and 952 nM (active), respectively.

On to `Oc1c(C(c2ccc(Cl)cc2Cl)N2CCN(Cc3ccccc3)CC2)sc2nc(-c3ccco3)nn12` (stereo not given), for which the values for the Potency in experiment [1] and in experiment [2] were 7560 nM (active) and 6010 nM (active), respectively.

On to `CCC(C)Nc1cc(C(=O)NC2CC3CCC(C2)N3c2ccc(C(=O)C3CC3)cn2)c(C)cc1C(N)=O` (stereo not given), for which, in experiment [1], the Potency entry is “inactive”. Moreover, the Potency in experiment [2] was 8490 nM (active).

Regarding `COc1ccc(CNC(=O)Cn2c(SCC(=O)Nc3ccc(C)c(C)c3)nc3ccccc32)cc1`, the Potency entry in experiment [1] was “inactive”. The Potency in experiment [2] was 2390 nM (active).

For the molecule `CCOc1ccc(NC(=O)Cn2cc(C(=O)c3cccs3)c3ccccc32)cc1`, the Potency entry in experiment [1] is “inactive”. The Potency in experiment [2] was 1690 nM (active).

As to `Clc1cccc(-n2ncc3c(NCCCn4ccnc4)ncnc32)c1`, the values for the Potency in experiment [1] and in experiment [2] were 2130 nM (active) and 379 nM (active), respectively.

As for `Cc1ccc(S(=O)(=O)N2CCc3cc(C(=O)Nc4ccc(C(F)(F)F)cc4)ccc32)cc1`, the Potency entry in experiment [1] was “inactive”. In experiment [2], the Potency is 1510 nM (active).

Turning to `CN(C)[S+](=O)([O-])c1ccc([S+](=O)([O-])N(Cc2cccs2)Cc2ccccc2Cl)cc1`, the results for the Potency in experiment [1] and in experiment [2] were 1900 nM (active) and 3790 nM (active), respectively.

For `Cc1ccc(C2=Nc3ccccc3N(CC(=O)Nc3ccccc3F)C(=O)C2)cc1C`, the Potency in experiment [1] is 2390 nM (active). In experiment [2], the Potency result was “inactive”.

Regarding `Cc1ccc([S+](=O)([O-])NC2CCC(C)(C)CC2)cc1`, in experiment [1], the Potency entry is “inactive”. Besides, the Potency in experiment [2] is 2130 nM (active).

Take `O=C(CC1N=C2c3ccccc3N=C(SCc3ccc(F)cc3)N2C1=O)NC1CCCCC1` (stereo not given): the values for the Potency in experiment [1] and in experiment [2] were 3010 nM (active) and 2680 nM (active), respectively.

Consider `OC[C@@H](O)C(O)[C@@H](O)CO` (stereo not given in full), for which the Potency entry in experiment [1] and in experiment [2] was “inactive” throughout.

With `O=C(CCCCCn1c(=O)c2sccc2n(CC(=O)Nc2cccc(Cl)c2)c1=O)NCc1ccc2c(c1)OCO2`, the values for the Potency in experiment [1] and in experiment [2] were 26.8 nM (active) and 239 nM (active), respectively.

Regarding `CCc1ccc(CNC(=O)C2CCCN(c3nnc(C)c4c(C)n(-c5ccc(OC)cc5)nc34)C2)cc1` (stereo not given), the values for the Potency in experiment [1] and in experiment [2] were 7560 nM (active) and 1690 nM (active), respectively.

In the case of `CC[C@H](CO)Nc1cc(NCc2ccc(-c3ccccn3)cc2)c2ncn(C(C)C)c2n1`, the Potency in experiment [1] is 16900 nM (active); in experiment [2] it was 1340 nM (active).

Take `Cc1ccc(S(=O)(=O)NC2CCC(C(C)(C)C)CC2)cc1` (stereo not given): the Potency entry in experiment [1] is “inactive”. For the same molecule, in experiment [2], the Potency was 2680 nM (active).

With `Cc1ccc2nc(-c3ccccn3)c(Nc3ccccc3C)n2c1`, the Potency in experiment [1] is 21300 nM (active); in experiment [2], 1900 nM (active).

In the case of `COc1cc(=O)n2c(c1C(=O)NCc1ccc3c(c1)OCO3)CCN(C(=O)c1ccc(C)cc1C)CC2`, the Potency in experiment [1] is 10700 nM (active); in experiment [2], 19000 nM (active).

For the molecule `COc1ccc(NC(=O)CSc2oc(-c3cccs3)nc2S(=O)(=O)c2ccc(Br)cc2)c(OC)c1`, the Potency result in experiment [1] is “inactive”. Further, the Potency in experiment [2] is 477 nM (active).

Take `CC1=C(C(=O)Nc2cccc(CN)c2)C(c2ccccc2Cl)N=C(Nc2nc3ccccc3o2)N1` (stereo not given): the Potency is 3380 nM (active) in experiment [1] and 5350 nM (active) in experiment [2].

Regarding `Cc1ccccc1-n1c(SCc2ccc(Cl)cc2)nc2[nH]ncc2c1=O`, the figures for the Potency in experiment [1] and in experiment [2] were 21300 nM (active) and 2390 nM (active), respectively.

In the case of `CN(C)S(=O)(=O)c1ccc(S(=O)(=O)N(Cc2ccccc2Cl)C[C@@H]2CCCO2)cc1`, in experiment [1], the Potency entry was “inactive”. Besides, in experiment [2], the Potency was 9520 nM (active).

For `CCCOCc1cc(CN2CCN(c3cccc(Cl)c3)CC2)c(O)c2ncccc12`, the Potency result in experiment [1] was “inactive”. Also, the Potency in experiment [2] was 6740 nM (active).

For `COc1ccccc1CNC(=O)C1CCCN(c2nc3ccccc3n3cccc23)C1` (stereo not given), the Potency in experiment [1] is 2680 nM (active); in experiment [2], 67.4 nM (active).

In the case of `CCCCn1cnc2cc(NCc3ccccc3Cl)ccc21`, the values for the Potency in experiment [1] and in experiment [2] were 120 nM (active) and 2130 nM (active), respectively.

For the molecule `Cc1ccc(CSc2nc3ccncc3n2Cc2nc(-c3ccccc3C)oc2C)cc1`, the Potency in experiment [1] was 2390 nM (active); in experiment [2], 7560 nM (active).

Consider `Cc1ccc(OCC(=O)Nc2cccc(OCc3cc(=O)n4cccc(C)c4n3)c2)cc1C`, for which the Potency result in experiment [1] was “inactive”. The Potency in experiment [2] is 756 nM (active).

As to `Cc1cccc(NC(=O)Cn2cc(C(=O)c3ccco3)c3ccccc32)c1C`, the Potency in experiment [1] is 6010 nM (active); in experiment [2], 3010 nM (active).

Consider `CN1C(=O)NC(Cc2c[nH]c3c(Cl)cccc23)C1=O` (stereo not given), for which the Potency result in experiment [1] is “inactive”. In addition, the Potency in experiment [2] is 13500 nM (active).

For the molecule `COc1ccccc1OCCn1c(NC(=O)c2ccccc2Cl)nc2ccccc21`, in experiment [1], the Potency entry was “inactive”. The Potency in experiment [2] is 3790 nM (active).

Turning to `Cc1ccc(S(=O)(=O)N[C@@H]2CCCC[C@H]2O)cc1`, the Potency entry in experiment [1] and in experiment [2] was “inactive” throughout.

Take `COc1ccc(Cn2c(CCC(=O)Nc3ccc(C)c(C)c3)nc3cccnc32)cc1`: in experiment [1], the Potency entry is “inactive”. In addition, the Potency in experiment [2] was 7560 nM (active).

Regarding `CC1=C(C(=O)Nc2ccccc2C)C(c2cccnc2)n2nc(SCc3ccccc3)nc2N1` (stereo not given), the Potency result in experiment [1] is “inactive”. In experiment [2], the Potency is 2390 nM (active).

Regarding `CC(C)OCc1cc(CN2CCN(c3cccc(C(F)(F)F)c3)CC2)c(O)c2ncccc12`, the Potency entry in experiment [1] was “inactive”. Besides, the Potency in experiment [2] is 12000 nM (active).

Regarding `Cc1cccc(NC(c2ccccc2F)c2ccc3ccc(C)nc3c2O)n1` (stereo not given), in experiment [1], the Potency entry was “inactive”. Further, the Potency in experiment [2] is 6010 nM (active).

In the case of `COc1ccc(-n2nc3c(N4CCCC(C(=O)NCc5cccc(F)c5)C4)nnc(C)c3c2C)cc1` (stereo not given), the values for the Potency in experiment [1] and in experiment [2] were 1690 nM (active) and 8490 nM (active), respectively.

For `O=C(CSc1nc(-c2ccc(F)cc2)[nH]c1-c1ccc(F)cc1)Nc1ccc2c(c1)OCO2`, the results for the Potency in experiment [1] and in experiment [2] were 2130 nM (active) and 849 nM (active), respectively.

For `CC(C)(C)c1ccc(S(=O)(=O)c2cnc(SCC(=O)Nc3ccc(F)c(Cl)c3)[nH]c2=O)cc1`, the values for the Potency in experiment [1] and in experiment [2] were 16900 nM (active) and 536 nM (active), respectively.

For `O=C(CSc1nnc(-c2cccc(F)c2)c(-c2cccc(F)c2)n1)NC1CCCCC1`, the Potency entry in experiment [1] was “inactive”. Further, the Potency in experiment [2] was 1510 nM (active).

In the case of `COc1ccc(C(=O)Oc2ccc(C(c3c(C)[nH][nH]c3=O)c3c(C)[nH][nH]c3=O)cc2OC)cc1`, the Potency entry in experiment [1] is “inactive”. Moreover, the Potency in experiment [2] is 3380 nM (active).

Consider `CC(CCC(=O)O)C1CC[C@H]2C3[C@H](O)C[C@@H]4C[C@H](O)CCC4(C)[C@H]3C[C@H](O)C12C` (stereo not given in full), for which the Potency result in experiment [1] and in experiment [2] was “inactive” in each case.

`CCc1cccc(CC)c1-n1c(CC(C)C)c(C(=O)N2CCNCC2)cc(-c2nc(-c3ccc(Cl)cc3)cs2)c1=O`: the Potency in experiment [1] is 9520 nM (active); in experiment [2], 10700 nM (active).

Consider `CC(=O)c1ccc(N2CCN(c3ncnc4c3cnn4C)CC2)cc1`, for which the Potency entry in experiment [1] and in experiment [2] was “inactive” in each case.

As for `O=C(CC1N=C2c3ccccc3N=C(SCc3ccc(Cl)cc3)N2C1=O)NCCc1ccccc1` (stereo not given), the Potency in experiment [1] is 2130 nM (active); in experiment [2], 1900 nM (active).

Consider `CCOC(=O)c1ccc(NC(=O)CSc2cc(-c3ccccc3)nc(C)n2)cc1`, for which the Potency entry in experiment [1] was “inactive”. In experiment [2], the Potency was 952 nM (active).

Take `CCOc1ccc(-c2cc(NC(=O)Nc3ccccc3Cl)c(C(=O)OC)s2)cc1`: the Potency entry in experiment [1] was “inactive”. Also, in experiment [2], the Potency was 5350 nM (active).

With `COc1cc(C(c2c(C)[nH][nH]c2=O)c2c(C)[nH][nH]c2=O)ccc1OC(=O)c1ccccc1OC`, the Potency entry in experiment [1] is “inactive”. Also, the Potency in experiment [2] is 8490 nM (active).

`Cc1noc(/C=C/c2cccs2)c1S(=O)(=O)N1CCC(C(=O)NCc2ccc(Cl)cc2)CC1`: the Potency in experiment [1] was 2390 nM (active); in experiment [2], 213 nM (active).

`CCc1ccc(-c2nc(CSCC(=O)NCc3ccc(C)cc3)c(C)o2)cc1`: the Potency in experiment [1] is 15100 nM (active); in experiment [2], 2680 nM (active).

For the molecule `NC(=O)C(c1ccccc1)(c1ccccc1)[C@H]1CCN(CCc2ccc3c(c2)CCO3)C1`, the Potency is 42.5 nM (active) in experiment [1] and 8490 nM (active) in experiment [2].
